Compounds without any hit were thinned out: in the full panel of roughly 83,000, 20% have a hit.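 Percent growth is the endpoint: 0 to 100 indicates growth inhibition (40 means 60% inhibition), 0 means no net growth, and negative values indicate cell death.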 A number with no mark means an inactive call. The source made the active and inactive calls. Rule for the calls: active = growth percent below 10; inactive = the rest.

Some test systems named below: NCI-H23 lung; NCI-H226 lung; HOP-62 NSCLC; NCI-H460 lung; HOP-92 NSCLC; NCI-H522 lung; A549/ATCC NSCLC; 786-0 renal; COLO 205 colon; DU-145 prostate; K-562 leukemia; MALME-3M melanoma; MDA-MB-231 breast; RXF 393 renal; SF-268 CNS; SF-295 CNS; SF-539 CNS; UACC-257 melanoma; M14 melanoma.
Holding throughout (assay): NCI-60 one-dose screen, 48 h (100 = growth as untreated, 0 = no growth, -100 = all killed)
Common to all, as to conditions: 10 µM unless noted

For the molecule `CC(C)OC(=O)NNC(=O)c1ccncc1`, the growth with NCI-H23 lung was 105%; in the experiment on NCI-H226 lung, 107%; in the experiment with HOP-62 NSCLC, 108%; in the experiment on NCI-H460 lung it was 106%; in the experiment with HOP-92 NSCLC, 113%; in the experiment with NCI-H522 lung, 88.9%. Further, the growth in the experiment with A549/ATCC NSCLC is 105%; with 786-0 renal it was 104%; with COLO 205 colon, 110%; in the experiment on DU-145 prostate it was 111%; with K-562 leukemia, 110%; in the experiment with MALME-3M melanoma, 93%. The growth in the experiment on MDA-MB-231 breast is 108%; with RXF 393 renal it was 120%; in the experiment on SF-268 CNS, 104%; in the experiment on SF-295 CNS it was 113%; in the experiment with SF-539 CNS, 97.2%; in the experiment with UACC-257 melanoma it was 105%.
For `COc1ccc(/C(C)=C(\c2ccc(Cl)cc2)c2ccc(OCCN3CCCC3)cc2)cc1F`, the growth with NCI-H23 lung is 55.1%; with NCI-H226 lung it was 69.3%; with HOP-62 NSCLC, -17.6% (active); in the experiment with NCI-H460 lung, -55.6% (active); in the experiment on HOP-92 NSCLC it was 65.8%; with NCI-H522 lung it was 71.1%. In addition, the growth was 42.2% with A549/ATCC NSCLC; 4.18% (active) in the experiment on 786-0 renal; -40.6% (active) in the experiment with COLO 205 colon; 49.6% with DU-145 prostate; -1.68% (active) in the experiment on K-562 leukemia; -38.2% (active) in the experiment on MALME-3M melanoma. Also, the growth in the experiment on MDA-MB-231 breast was 36.7%; in the experiment on SF-268 CNS it was 54.7%; in the experiment on SF-295 CNS it was -42.9% (active); in the experiment with SF-539 CNS it was 3.19% (active); with UACC-257 melanoma, 2.99% (active).
Consider `Cn1nnnc1-c1ccc(N)cc1`, for which the growth is 88.7% with NCI-H23 lung; 107% in the experiment with NCI-H226 lung; 95.9% in the experiment on HOP-62 NSCLC; 105% with NCI-H460 lung; 96.3% with HOP-92 NSCLC; 84.2% in the experiment with NCI-H522 lung. In addition, the growth with A549/ATCC NSCLC is 95.6%; in the experiment on 786-0 renal, 93.8%; in the experiment with COLO 205 colon, 110%; in the experiment on DU-145 prostate, 99%; in the experiment on MALME-3M melanoma it was 99.1%; with MDA-MB-231 breast, 106%. Besides, the growth was 111% with RXF 393 renal; 91.7% in the experiment on SF-268 CNS; 98.1% in the experiment with SF-295 CNS; 98.8% with SF-539 CNS; 106% with UACC-257 melanoma.
Consider `Cc1nc2ccc(C(=O)NCc3cc(C(=O)O)c(C)o3)cc2nc1C`, for which the growth in the experiment on NCI-H23 lung was 101%; with NCI-H226 lung, 100%; with HOP-62 NSCLC it was 77%; with NCI-H460 lung, 100%; in the experiment on HOP-92 NSCLC it was 90.8%; with NCI-H522 lung, 92.2%. The growth in the experiment with A549/ATCC NSCLC was 91.4%; in the experiment on 786-0 renal, 94.4%; in the experiment on DU-145 prostate it was 105%; in the experiment with K-562 leukemia it was 110%; with MALME-3M melanoma, 93.4%; with MDA-MB-231 breast it was 101%. In addition, the growth was 97.4% in the experiment on RXF 393 renal; 91.4% with SF-268 CNS; 102% in the experiment on SF-295 CNS; 96.2% in the experiment on SF-539 CNS; 87.2% in the experiment on UACC-257 melanoma; 91.4% with M14 melanoma.
Take `Cc1nc(C)c(-c2nn3c(-c4cccc(F)c4)nnc3s2)s1`: the growth was 97.3% with NCI-H23 lung; 102% in the experiment on NCI-H226 lung; 98.7% in the experiment on HOP-62 NSCLC; 102% in the experiment on NCI-H460 lung; 86.2% with HOP-92 NSCLC; 77.6% with NCI-H522 lung. For the same molecule, the growth in the experiment on A549/ATCC NSCLC is 87%; in the experiment on COLO 205 colon, 101%; with DU-145 prostate, 102%; with K-562 leukemia it was 70.4%; in the experiment on MALME-3M melanoma it was 111%; with MDA-MB-231 breast, 107%. The growth with RXF 393 renal was 96.3%; in the experiment on SF-268 CNS, 97.6%; in the experiment with SF-295 CNS it was 100%; with SF-539 CNS, 104%; with UACC-257 melanoma it was 92.4%.
As to `C/C(Cc1ccc(Cl)cc1)=C(/c1ccc(Cl)cc1)c1ccc(OCCN(C)C)cc1`, the growth in the experiment with NCI-H23 lung was 73.2%; in the experiment on NCI-H226 lung it was 104%; in the experiment on HOP-62 NSCLC, 99.2%; with NCI-H460 lung, -46.9% (active); in the experiment with HOP-92 NSCLC it was 72%; in the experiment with NCI-H522 lung it was 80.6%. The growth is 57.8% in the experiment on A549/ATCC NSCLC; 61.7% in the experiment on 786-0 renal; -59.2% (active) with COLO 205 colon; 62.3% with DU-145 prostate; -4.72% (active) in the experiment with K-562 leukemia; 37.1% in the experiment with MALME-3M melanoma. Moreover, the growth with MDA-MB-231 breast was 74.1%; in the experiment on SF-268 CNS, 85.6%; with SF-295 CNS, 97.2%; in the experiment on SF-539 CNS, 66.7%; with UACC-257 melanoma, 71.3%.
As to `Cc1cc(C)on1`, the growth is 109% in the experiment on NCI-H23 lung; 103% in the experiment on NCI-H226 lung; 111% in the experiment with HOP-62 NSCLC; 116% in the experiment on NCI-H460 lung; 89.3% in the experiment on HOP-92 NSCLC; 107% with NCI-H522 lung. Moreover, the growth was 97.9% with A549/ATCC NSCLC; 101% with 786-0 renal; 112% in the experiment on COLO 205 colon; 102% with K-562 leukemia; 112% with MALME-3M melanoma; 104% with MDA-MB-231 breast. The growth was 101% in the experiment with RXF 393 renal, 115% with SF-295 CNS, 103% in the experiment with SF-539 CNS and 91.6% in the experiment on UACC-257 melanoma.
Regarding `O=C1NN(C(=O)c2ccc(O)cc2)C(c2ccccc2)=N/C1=C\c1cn(-c2ccccc2)nc1-c1ccccc1`, the growth was 98.3% with NCI-H23 lung; 103% in the experiment with NCI-H226 lung; 92% in the experiment with HOP-62 NSCLC; 100% in the experiment with NCI-H460 lung; 94.9% in the experiment on HOP-92 NSCLC; 85% with NCI-H522 lung. The growth in the experiment on A549/ATCC NSCLC is 99.7%; with 786-0 renal, 94%; with DU-145 prostate it was 92%; in the experiment on K-562 leukemia, 93.7%; in the experiment with MALME-3M melanoma, 99%; with MDA-MB-231 breast, 106%. In addition, the growth in the experiment on RXF 393 renal was 107%; in the experiment on SF-268 CNS, 96.8%; in the experiment with SF-295 CNS, 95%; in the experiment on SF-539 CNS, 89.1%; with UACC-257 melanoma, 93.8%; in the experiment on M14 melanoma it was 96.2%.

Values taken from PubChem BioAssay (NCI).
